Results on eleven compounds are retold here after ChEMBL document CHEMBL3988442, “University of Dundee, Small-Polar-MMV Screening Library” (2021).

The structures appear in SMILES notation. For some of these results: Measured potencies and affinities stand elsewhere.

Common to all, as to set-up: scale not given: direction of the effect not stated beside the values
In assay [1] the target is Protein translocase subunit SecA (Escherichia coli (strain K12)) (UniProt P10408). The experiment in a line: Assay to Identify E. coli SecA ATPase Inhibitors. Format: functional. Conditions: 30 µM.
Assay [2] deals with T1, Ubiquitin-activating enzyme e1, putative (Leishmania donovani (strain BPK282A1)) (UniProt E9BSI1).
T1 sequence (whole entry): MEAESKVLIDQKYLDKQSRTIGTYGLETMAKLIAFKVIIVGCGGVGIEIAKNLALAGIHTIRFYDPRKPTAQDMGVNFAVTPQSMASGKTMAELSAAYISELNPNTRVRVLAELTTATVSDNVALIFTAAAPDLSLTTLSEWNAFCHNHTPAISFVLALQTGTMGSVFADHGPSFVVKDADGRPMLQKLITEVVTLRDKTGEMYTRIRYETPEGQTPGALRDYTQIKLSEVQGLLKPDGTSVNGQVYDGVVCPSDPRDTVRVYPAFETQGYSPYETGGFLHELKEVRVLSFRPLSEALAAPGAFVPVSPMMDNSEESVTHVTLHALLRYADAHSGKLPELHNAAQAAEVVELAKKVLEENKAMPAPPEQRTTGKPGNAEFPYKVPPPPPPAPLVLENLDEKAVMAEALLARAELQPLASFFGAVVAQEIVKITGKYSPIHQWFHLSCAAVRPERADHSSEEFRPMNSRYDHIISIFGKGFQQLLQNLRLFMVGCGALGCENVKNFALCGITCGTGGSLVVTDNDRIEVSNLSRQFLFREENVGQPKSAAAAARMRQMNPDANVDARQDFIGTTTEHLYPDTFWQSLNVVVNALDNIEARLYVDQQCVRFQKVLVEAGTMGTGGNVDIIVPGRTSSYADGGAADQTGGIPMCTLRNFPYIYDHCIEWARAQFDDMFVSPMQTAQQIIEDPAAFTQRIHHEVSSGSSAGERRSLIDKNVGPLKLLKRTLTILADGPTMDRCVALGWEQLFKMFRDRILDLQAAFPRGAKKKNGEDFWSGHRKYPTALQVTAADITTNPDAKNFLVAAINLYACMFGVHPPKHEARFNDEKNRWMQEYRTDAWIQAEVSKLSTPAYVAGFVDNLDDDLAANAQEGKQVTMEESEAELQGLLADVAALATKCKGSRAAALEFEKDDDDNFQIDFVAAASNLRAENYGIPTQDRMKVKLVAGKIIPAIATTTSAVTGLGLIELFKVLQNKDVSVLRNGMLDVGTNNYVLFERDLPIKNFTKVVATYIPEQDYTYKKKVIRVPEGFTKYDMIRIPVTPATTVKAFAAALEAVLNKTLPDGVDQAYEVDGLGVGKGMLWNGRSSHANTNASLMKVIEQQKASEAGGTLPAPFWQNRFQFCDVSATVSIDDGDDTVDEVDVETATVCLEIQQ
The experiment in a line: Leishmania donovani Ubiquitin Activating Enzyme (LdE1). Format: functional. The conditions noted are these: 30 µM.

Assay [3] concerns the target AMP-activated protein kinase, AMPK (Homo sapiens) (UniProt P54646+O43741+P54619+Q9UGJ0+Q9Y478+Q13131+Q9UGI9). The experiment in a line: AMP-dependent Kinase enzyme assay. An in vitro enzyme assay that detects ADP turnover that is directly proportional to AMPK activity. This uses naive AMPK that is activated during the assay with MK-8722. Type of assay: functional. Conditions: 30 µM.

Assay [4] deals with Sialic acid-binding Ig-like lectin 9 (Homo sapiens) (UniProt Q9Y336). In words: Hs-Siglec9 ALPHAscreen SOP 20170721. The conditions noted are these: 10 µM. In general terms: In Alpha technology, singlet oxygen from a donor bead excites a nearby acceptor bead.
For the next assay, the system named is Trypanosoma cruzi. In words: Trypanosoma cruzi phosphomannomutase and mannose-1-phosphate guanylyltransferase assay. Type of assay: functional. Conditions: 10 µM.
Assay [5] has as its target T2, Arginase-2, mitochondrial (Homo sapiens) (UniProt P78540).
T2 sequence (whole entry): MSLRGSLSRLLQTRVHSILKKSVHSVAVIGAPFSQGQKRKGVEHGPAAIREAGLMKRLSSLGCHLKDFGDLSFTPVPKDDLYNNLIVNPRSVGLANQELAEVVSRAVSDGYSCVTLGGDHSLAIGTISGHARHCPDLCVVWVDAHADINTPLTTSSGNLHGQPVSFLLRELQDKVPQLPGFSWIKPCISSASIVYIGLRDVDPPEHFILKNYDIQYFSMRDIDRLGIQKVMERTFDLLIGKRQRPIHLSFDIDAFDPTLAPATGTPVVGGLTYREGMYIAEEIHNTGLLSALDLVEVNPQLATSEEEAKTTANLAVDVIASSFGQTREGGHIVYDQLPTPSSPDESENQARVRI
The experiment in a line: in vitro enzyme assay to detect the production of urea directly proportional to the activity of Arginase II. Further: in the data most compounds retested in dose-response had high values. Type of assay: functional. The conditions noted are these: 33.3 µM.

The target in assay [6] is T3, Proteasome subunit beta (Trypanosoma cruzi) (UniProt O96673).
T3 sequence (whole entry): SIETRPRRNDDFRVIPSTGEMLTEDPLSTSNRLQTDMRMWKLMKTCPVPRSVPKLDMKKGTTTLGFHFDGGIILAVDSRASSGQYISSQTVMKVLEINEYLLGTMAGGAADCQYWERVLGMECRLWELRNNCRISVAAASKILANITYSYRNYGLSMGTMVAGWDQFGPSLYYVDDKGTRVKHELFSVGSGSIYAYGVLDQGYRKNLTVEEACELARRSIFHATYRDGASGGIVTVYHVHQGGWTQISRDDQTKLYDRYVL
In words: Trypanosoma cruzi proteasome chymotrypsin-like activity (TcProtChymo) assay. Further: in the data most compounds retested in dose-response had high values. Format: functional. Conditions: 9.37 µM.

For a further assay, the species on record is Homo sapiens. The experiment in a line: To identify inhibition of the IFN signalling (Jak-Stat) pathway via expression of an eGFP reporter gene under the control of an IFN-stimulated response element (ISRE) containing MxA promoter. Type of assay: functional. Conditions: 30 µM. (Reporter assays use an easily measured gene product as a stand-in for the process of interest.)

The target of assay [7] is T4, Tyrosyl-tRNA synthetase, putative (Trypanosoma cruzi (strain CL Brener)) (UniProt Q4DSP6).
T4 sequence (whole entry): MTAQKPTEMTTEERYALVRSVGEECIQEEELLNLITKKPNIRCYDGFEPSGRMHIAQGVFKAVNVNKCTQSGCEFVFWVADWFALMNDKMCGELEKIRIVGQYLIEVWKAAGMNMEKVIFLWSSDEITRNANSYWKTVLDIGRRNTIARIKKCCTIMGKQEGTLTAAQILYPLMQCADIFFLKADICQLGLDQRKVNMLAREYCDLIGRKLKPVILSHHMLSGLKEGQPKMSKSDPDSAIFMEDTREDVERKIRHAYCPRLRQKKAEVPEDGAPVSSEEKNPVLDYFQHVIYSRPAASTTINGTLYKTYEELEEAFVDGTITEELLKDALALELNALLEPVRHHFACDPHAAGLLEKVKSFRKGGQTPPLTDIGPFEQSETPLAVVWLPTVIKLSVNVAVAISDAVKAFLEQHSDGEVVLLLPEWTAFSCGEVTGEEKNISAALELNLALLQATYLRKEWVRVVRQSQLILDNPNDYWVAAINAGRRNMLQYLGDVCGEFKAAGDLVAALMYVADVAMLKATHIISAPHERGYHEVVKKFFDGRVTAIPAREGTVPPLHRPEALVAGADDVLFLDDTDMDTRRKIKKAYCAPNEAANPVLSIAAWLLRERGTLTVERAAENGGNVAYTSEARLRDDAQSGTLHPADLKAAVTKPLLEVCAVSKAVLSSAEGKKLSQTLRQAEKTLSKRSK
The experiment in a line: Trypanosoma cruzi tyrosyl tRNA synthetase (TcYRS) _High Tyrosine SOP. Further: in the data most compounds retested in dose-response had high values. Conditions: 30 µM. Type of assay: functional.

Assay [8] concerns the target T4, Tyrosyl-tRNA synthetase, putative (Trypanosoma cruzi (strain CL Brener)). The experiment in a line: Trypanosoma cruzi tyrosyl tRNA synthetase (TcYRS) SOP. Type of assay: functional. Conditions: 30 µM.
The target of assay [9] is Chromo domain-containing protein 1 (Saccharomyces cerevisiae (strain ATCC 204508 / S288c) (Baker's yeast)) (UniProt P32657). The experiment in a line: ScCHD-1 Enzyme Inhibition Assay. Further: in the data most compounds retested in dose-response had high values. Type of assay: functional. The conditions noted are these: 30 µM.
Chain of Chromo domain-containing protein 1 (Saccharomyces cerevisiae (strain ATCC 204508 / S288c) (Baker's yeast)) (P32657 whole entry, the tested form may be a part): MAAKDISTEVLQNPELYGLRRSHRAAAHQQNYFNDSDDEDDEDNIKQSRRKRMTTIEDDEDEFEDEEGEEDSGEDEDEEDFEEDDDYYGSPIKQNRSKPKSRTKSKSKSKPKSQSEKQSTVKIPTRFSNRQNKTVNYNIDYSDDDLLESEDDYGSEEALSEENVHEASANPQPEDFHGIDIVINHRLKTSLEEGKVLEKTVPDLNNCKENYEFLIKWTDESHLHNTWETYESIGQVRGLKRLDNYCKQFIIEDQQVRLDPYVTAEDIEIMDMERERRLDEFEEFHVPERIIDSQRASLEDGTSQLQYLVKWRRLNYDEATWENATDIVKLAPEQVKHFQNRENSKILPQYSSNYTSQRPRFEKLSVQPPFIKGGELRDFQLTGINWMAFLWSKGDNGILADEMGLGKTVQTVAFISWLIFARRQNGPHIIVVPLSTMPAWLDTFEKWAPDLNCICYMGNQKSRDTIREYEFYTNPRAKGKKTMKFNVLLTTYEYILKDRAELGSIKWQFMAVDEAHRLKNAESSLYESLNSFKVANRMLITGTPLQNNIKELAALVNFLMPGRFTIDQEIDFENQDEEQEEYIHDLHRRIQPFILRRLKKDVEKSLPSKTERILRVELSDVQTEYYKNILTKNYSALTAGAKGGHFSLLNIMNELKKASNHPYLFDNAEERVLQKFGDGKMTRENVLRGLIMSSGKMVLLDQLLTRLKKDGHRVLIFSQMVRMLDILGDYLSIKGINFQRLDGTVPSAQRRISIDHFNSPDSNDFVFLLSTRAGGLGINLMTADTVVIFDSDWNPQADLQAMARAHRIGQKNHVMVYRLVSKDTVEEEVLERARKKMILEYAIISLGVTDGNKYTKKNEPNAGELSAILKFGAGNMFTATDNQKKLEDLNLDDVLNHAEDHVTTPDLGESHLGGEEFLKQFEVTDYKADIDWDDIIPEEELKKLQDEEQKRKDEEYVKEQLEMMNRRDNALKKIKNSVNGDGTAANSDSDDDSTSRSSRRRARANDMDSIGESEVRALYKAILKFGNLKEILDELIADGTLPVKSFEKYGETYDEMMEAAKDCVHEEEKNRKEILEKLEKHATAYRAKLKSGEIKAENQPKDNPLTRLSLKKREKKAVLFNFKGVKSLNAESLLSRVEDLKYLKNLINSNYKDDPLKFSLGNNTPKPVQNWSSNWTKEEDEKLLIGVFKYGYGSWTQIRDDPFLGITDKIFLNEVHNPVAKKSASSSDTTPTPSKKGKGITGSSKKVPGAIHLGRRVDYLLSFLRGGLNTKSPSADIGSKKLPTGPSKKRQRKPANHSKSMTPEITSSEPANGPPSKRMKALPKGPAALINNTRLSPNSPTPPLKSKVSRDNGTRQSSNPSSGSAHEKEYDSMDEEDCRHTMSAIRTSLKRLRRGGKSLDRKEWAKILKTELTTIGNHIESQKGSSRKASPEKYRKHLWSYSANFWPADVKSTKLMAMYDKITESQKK

Chain of Protein translocase subunit SecA (Escherichia coli (strain K12)) (P10408 whole entry): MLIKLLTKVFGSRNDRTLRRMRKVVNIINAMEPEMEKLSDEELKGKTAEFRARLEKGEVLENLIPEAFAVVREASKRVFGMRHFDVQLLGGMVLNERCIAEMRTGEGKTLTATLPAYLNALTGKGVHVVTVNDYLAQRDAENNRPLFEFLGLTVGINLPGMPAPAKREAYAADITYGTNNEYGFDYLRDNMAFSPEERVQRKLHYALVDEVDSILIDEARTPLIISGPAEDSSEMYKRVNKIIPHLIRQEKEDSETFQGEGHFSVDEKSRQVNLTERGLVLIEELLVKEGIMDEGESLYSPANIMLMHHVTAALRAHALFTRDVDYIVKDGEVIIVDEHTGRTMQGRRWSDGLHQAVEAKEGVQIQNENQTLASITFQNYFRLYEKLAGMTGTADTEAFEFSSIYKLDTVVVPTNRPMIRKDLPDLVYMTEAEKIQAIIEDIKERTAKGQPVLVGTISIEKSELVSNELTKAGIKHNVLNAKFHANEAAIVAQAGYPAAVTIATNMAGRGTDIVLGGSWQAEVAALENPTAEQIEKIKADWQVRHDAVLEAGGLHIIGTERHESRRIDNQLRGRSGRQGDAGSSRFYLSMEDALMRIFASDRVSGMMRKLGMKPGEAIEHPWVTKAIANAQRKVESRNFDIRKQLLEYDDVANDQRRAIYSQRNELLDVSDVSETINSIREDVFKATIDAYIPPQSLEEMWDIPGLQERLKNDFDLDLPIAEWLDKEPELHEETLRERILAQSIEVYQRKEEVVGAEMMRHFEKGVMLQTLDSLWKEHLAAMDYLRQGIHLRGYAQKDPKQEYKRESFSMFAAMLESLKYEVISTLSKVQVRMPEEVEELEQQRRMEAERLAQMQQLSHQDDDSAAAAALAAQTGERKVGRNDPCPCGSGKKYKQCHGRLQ
Chain of Sialic acid-binding Ig-like lectin 9 (Homo sapiens) (Q9Y336 whole entry): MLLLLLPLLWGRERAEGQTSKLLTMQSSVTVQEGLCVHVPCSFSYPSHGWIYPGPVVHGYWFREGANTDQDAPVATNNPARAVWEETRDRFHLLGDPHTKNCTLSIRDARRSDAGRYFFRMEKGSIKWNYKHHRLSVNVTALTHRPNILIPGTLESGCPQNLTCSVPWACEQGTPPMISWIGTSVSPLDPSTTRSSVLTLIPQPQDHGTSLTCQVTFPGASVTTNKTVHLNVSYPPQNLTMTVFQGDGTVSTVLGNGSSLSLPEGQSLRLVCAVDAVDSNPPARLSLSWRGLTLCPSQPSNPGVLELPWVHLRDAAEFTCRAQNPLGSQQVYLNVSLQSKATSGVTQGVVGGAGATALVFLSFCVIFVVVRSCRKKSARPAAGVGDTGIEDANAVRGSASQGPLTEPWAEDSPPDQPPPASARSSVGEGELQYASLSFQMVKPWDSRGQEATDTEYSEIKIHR

For the compound `COc1cc(C)nc(N2CCN(Cc3nccn3C)CC2)n1`, the Percent Effect is -2.16% in assay [1]; 9.72% in assay [2]; 3.08% in assay [3]; -2.82% in assay [4]; -0.875% with Trypanosoma cruzi; 1.32% in assay [5]. Also, the Percent Effect in [6] is 10.3%; in the assay filed under Homo sapiens, 0.819%; in assay [7], 2.1%; in [8], 2.56%; in assay [9], -3.1%.
In the case of `CC(CNC(=O)Nc1ccc(N(C)C)nc1)Cn1cccn1` (stereo unspecified), the Percent Effect in assay [1] is -4.28%; in [2] it was 4.17%; in assay [3], -13.8%; in assay [4] it was -3.22%; in the assay on Trypanosoma cruzi it was -3.21%; in [5], 3.09%. Also, the Percent Effect is 13.7% in [6]; -15.8% in the assay listed under Homo sapiens; -3.16% in assay [7]; 2.56% in assay [8]; -3.32% in assay [9].
Consider `CN(C(=O)c1cccc(C(=O)NCC(F)(F)F)c1)c1ccccc1`, for which the Percent Effect in assay [1] was -6.02%; in [2], -2.6%; in assay [3], -0.584%; in assay [4], 2.53%; in the assay on Trypanosoma cruzi, -5.8%; in assay [5] it was -6.9%. In addition, the Percent Effect was 9.82% in assay [6]; 7.29% in the assay filed under Homo sapiens; -1.07% in assay [7]; -8.64% in assay [8]; 0.0055% in assay [9].
With `CC(=O)Nc1nc(CN2CCOC(Cn3cc(C)cn3)C2)cs1` (stereo unspecified), the Percent Effect was -2.79% in assay [1]; 15.6% in assay [2]; 9.13% in assay [3]; -6.5% in assay [4]; 0.0979% with Trypanosoma cruzi; 0.21% in assay [5]. For the same compound, the Percent Effect is 19.5% in assay [6]; 2.79% in the assay listed under Homo sapiens; 3.81% in assay [7]; 21.2% in assay [8]; -20.4% in assay [9].
For `CNC(=O)CC1CCN(Cc2nc(-c3cccc(Cl)c3)oc2C)CC1`, the Percent Effect in [1] was -1.83%; in [2], 8.11%; in assay [3], -6.08%; in assay [4], 19.1%; with Trypanosoma cruzi, 4.05%; in assay [5] it was 0%. For the same compound, the Percent Effect in assay [6] was 20.2%; in the assay filed under Homo sapiens it was 4.01%; in assay [7] it was 5.82%; in assay [8], 9.76%; in assay [9], -2.39%.
On to `CC(C)n1ccc(-c2cc(C(=O)N3CCCC3)c3ccccn23)n1`, for which the Percent Effect was 2.31% in assay [1]; 13.5% in [2]; 128% in [3]; -12.1% in [4]; -4.79% in the assay on Trypanosoma cruzi; 0.319% in [5]. In addition, the Percent Effect in assay [6] is 3.69%; in the assay filed under Homo sapiens, 65.6%; in [7], -1.08%; in assay [8] it was -2.56%; in [9], -12%.
Turning to `CN(Cc1cnn(C)c1)C(=O)NC1CCN(c2ncccn2)CC1`, the Percent Effect is -7.21% in assay [1]; 13% in assay [2]; 1.2% in assay [3]; -4.13% in assay [4]; -10.7% in the assay with Trypanosoma cruzi; -0.356% in [5]. In addition, the Percent Effect in assay [6] is 6.25%; in the assay listed under Homo sapiens, 25.2%; in [7], 1.94%; in [8] it was 2.44%; in assay [9], -8.45%.
For `CN(Cc1ccc(C#N)cc1)Cc1noc(C(C)(C)C)n1`, the Percent Effect was -3.57% in [1]; 0% in assay [2]; -1.73% in assay [3]; 0.255% in assay [4]; -0.885% in the assay with Trypanosoma cruzi; 2.76% in [5]. Besides, the Percent Effect in assay [6] is 3%; in the assay listed under Homo sapiens it was 8.86%; in [7] it was -1.07%; in assay [8], -1.24%; in assay [9], 2.69%.
In the case of `CCc1noc(C2CCCCN2C(=O)c2ccn(C3CCCC3)n2)n1` (stereo unspecified), the Percent Effect in assay [1] is -3.89%; in assay [2] it was 20%; in [3], -10.1%; in assay [4], -4.33%; with Trypanosoma cruzi, 5.89%; in assay [5], -15.3%. Moreover, the Percent Effect in assay [6] is 13.7%; in the assay filed under Homo sapiens, 24.3%; in assay [7], 9.52%; in assay [8], 12.8%; in assay [9] it was -15.7%.
Regarding `CCCC(C)CN1CCC(n2cc(CCCO)nn2)CC1` (stereo unspecified), the Percent Effect in [1] is -3.6%; in [2], 4.17%; in [3], -2.5%; in assay [4], 0.0396%; in the assay on Trypanosoma cruzi, 1.46%; in assay [5], 1.32%. Besides, the Percent Effect is 2.28% in assay [6]; -7.18% in the assay listed under Homo sapiens; 4.21% in assay [7]; 5.13% in assay [8]; 0.69% in assay [9].
Consider `O=C(c1ccsc1)N1CCCC(c2cc(C(F)(F)F)[nH]n2)C1` (stereo unspecified), for which the Percent Effect in assay [1] is -8.76%; in [2] it was 5.26%; in assay [3], 10.2%; in assay [4], -0.389%; in the assay on Trypanosoma cruzi it was -4.39%; in assay [5] it was 0.719%. Further, the Percent Effect is -2.12% in assay [6]; 24.2% in the assay listed under Homo sapiens; 0.493% in assay [7]; 3.7% in assay [8]; 7.08% in [9].
